The record followed here is PubChem BioAssay (NCATS).

Molecules are shown by their SMILES. A number with no mark means an inactive call. Records with an inconclusive call do not appear. Activity calls are given as the source filed them. Unless noted, calls follow the shape of the dose curve; as a rule, active = well fitted curve in the direction sought with a large enough effect; inconclusive = small, poorly fitted or top-dose-only effect, or another doubt; inactive = no such curve, though single readings can be large; an effect the other way counts as inactive or inconclusive.

Assay [1] deals with Cytochrome P450 2C9 (Homo sapiens) (UniProt P11712). The assay is described as follows: qHTS Assay for Inhibitors and Substrates of Cytochrome P450 2C9 (AID 883). Also: nearly all actives have a fitted effect of over 60% in size. Also: potency is read from the fitted curve at half-maximal effect. As to activity change, negative = inhibition: % is scaled to controls: 0 for no effect and ±100 for the full control effect. The method in brief:
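Inhibition of CYP2C9 is scored as loss of luminescence, with 57uM sulphaphenazole defining 100% inhibition. Substrate Luciferin-H is used at 100uM, equal to its KM; enzyme at 10nM in 25mM KPO4, 60 min at 37C with NADPH regeneration.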

Assay [2] concerns the target Cytochrome P450 2C19 (Homo sapiens) (UniProt P33261). In words: qHTS Assay for Inhibitors and Substrates of Cytochrome P450 2C19 (AID 899). Also: potency is read from the fitted curve at half-maximal effect; nearly all actives have a fitted effect of over 60% in size. The method in brief:
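5nM enzyme + 10uM Luciferin-H EGE (=KM), 50mM KPO4; cpd pin-transferred, 10 min 37C; NADPH regen, 60 min 37C; stopped w/ luciferin detection reagent, 20 min; luminescence. Normalized to 57uM ketoconazole (AC100).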

Assay [3] can be described thus: qHTS for Inhibitors of Plasmodium falciparum (DD2) proliferation (AID 504314). Also: potency is read from the fitted curve at half-maximal effect.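 As to activity, negative = inhibition: parasite DNA measured by SYBR Green fluorescence after red cell lysis; plate controls were DMSO vehicle for no effect and artemisinin wells for full effect.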 The method in brief:
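Quantitative HTS growth inhibition: SYBR Green I binding to parasite DNA after 72 h drug exposure of infected erythrocytes (0.3% parasitemia, 2.5% hematocrit). Signals normalized per plate to inhibitor and vehicle wells.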

The nature of assay [4]: qHTS for Inhibitors of Plasmodium falciparum (GB4) proliferation (AID 504315).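 Also: 0% = DMSO vehicle and -100% = 0.29 µM artemisinin control; nearly all actives have a fitted effect of over 50% in size.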 The method in brief:
(§1)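 Erythrocytes infected with P. falciparum line (0.3% parasitemia, 2.5% hematocrit final) incubated with compounds 72 h at 37 °C, 5% CO2; SYBR Green lysis buffer added, fluorescence read next day. Normalized to 0.29 uM artemisinin and DMSO.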

Assay [5] can be described thus: qHTS for Inhibitors of Plasmodium falciparum (CP250) proliferation (AID 504320).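 Also: plate controls were DMSO vehicle for no effect and 0.29 µM artemisinin control for full effect.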 The method in brief:
as §1

Assay [6] deals with Atrial natriuretic peptide receptor 1 (Homo sapiens) (UniProt P16066). The assay is described as follows: Natriuretic polypeptide receptor (hNpr1) antagonism - Pilot CMLD screen (AID 1347052; calls by dose curve;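 also: HEK293 cells with hNpr1 stimulated by hNppA peptide at 0.1 nM; cGMP level read as GloSensor luciferase luminescence after agonist stimulation; series mostly up to about 9.2 µM; % is scaled to controls: 0 for no effect and ±100 for the full control effect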).
Sequence of Atrial natriuretic peptide receptor 1 (Homo sapiens) (P16066 whole entry, looked up): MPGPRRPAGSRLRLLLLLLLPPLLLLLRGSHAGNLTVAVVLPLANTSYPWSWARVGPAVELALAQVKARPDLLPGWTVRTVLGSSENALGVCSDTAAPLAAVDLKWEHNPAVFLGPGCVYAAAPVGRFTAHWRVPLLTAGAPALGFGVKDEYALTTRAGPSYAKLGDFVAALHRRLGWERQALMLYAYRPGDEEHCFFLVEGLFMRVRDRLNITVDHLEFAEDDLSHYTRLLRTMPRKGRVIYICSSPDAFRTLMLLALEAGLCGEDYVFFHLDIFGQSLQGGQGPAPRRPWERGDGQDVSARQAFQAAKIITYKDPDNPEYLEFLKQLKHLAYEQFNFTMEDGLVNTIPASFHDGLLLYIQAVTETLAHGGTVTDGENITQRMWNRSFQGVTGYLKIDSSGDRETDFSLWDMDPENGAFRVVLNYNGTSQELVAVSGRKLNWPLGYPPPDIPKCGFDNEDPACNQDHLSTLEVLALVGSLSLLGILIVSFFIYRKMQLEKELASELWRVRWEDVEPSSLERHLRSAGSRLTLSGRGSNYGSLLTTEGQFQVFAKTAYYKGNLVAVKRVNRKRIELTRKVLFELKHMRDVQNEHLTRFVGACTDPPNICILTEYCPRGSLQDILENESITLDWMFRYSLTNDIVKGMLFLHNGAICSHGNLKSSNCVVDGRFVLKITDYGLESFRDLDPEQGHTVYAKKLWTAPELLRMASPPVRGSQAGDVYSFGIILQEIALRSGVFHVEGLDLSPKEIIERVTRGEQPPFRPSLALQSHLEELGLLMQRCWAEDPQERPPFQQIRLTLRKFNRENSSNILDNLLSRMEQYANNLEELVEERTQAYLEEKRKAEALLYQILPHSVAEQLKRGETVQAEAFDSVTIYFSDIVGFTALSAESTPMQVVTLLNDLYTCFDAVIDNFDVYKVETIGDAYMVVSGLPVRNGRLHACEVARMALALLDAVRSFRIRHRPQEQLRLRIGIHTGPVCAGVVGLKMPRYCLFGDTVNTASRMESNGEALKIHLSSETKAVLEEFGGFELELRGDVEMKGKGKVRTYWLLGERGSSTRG
For assay [7], the target named is Cytochrome P450 3A4 (Homo sapiens) (UniProt P08684). In words: qHTS Assay for Activators of Cytochrome P450 3A4 (AID 885). Also: nearly all actives have a fitted effect of over 65% in size. The method in brief:
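Steps: enzyme/substrate mix dispensed; compound added, 10 min RT; NADPH regeneration solution added, 60 min RT; luciferin detection buffer stops reaction; 20 min later luminescence measured.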

Assay [8] is described as follows: qHTS for Inhibitors of Plasmodium falciparum (7G8) proliferation (AID 504316). Also: nearly all actives have a fitted effect of over 65% in size. Also: potency is read from the fitted curve at half-maximal effect.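 As to activity change, negative = inhibition: series mostly up to about 6.7 µM; 0% = DMSO vehicle and -100% = 0.29 µM artemisinin full kill.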 The method in brief:
as §1

The nature of assay [9]: qHTS for Inhibitors of Plasmodium falciparum (HB3) proliferation (AID 504318).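 Also: 0% = DMSO vehicle and -100% = artemisinin control; nearly all actives have a fitted effect of over 60% in size.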 The method in brief: as §1

Sequence of Cytochrome P450 3A4 (Homo sapiens) (P08684 whole entry, looked up): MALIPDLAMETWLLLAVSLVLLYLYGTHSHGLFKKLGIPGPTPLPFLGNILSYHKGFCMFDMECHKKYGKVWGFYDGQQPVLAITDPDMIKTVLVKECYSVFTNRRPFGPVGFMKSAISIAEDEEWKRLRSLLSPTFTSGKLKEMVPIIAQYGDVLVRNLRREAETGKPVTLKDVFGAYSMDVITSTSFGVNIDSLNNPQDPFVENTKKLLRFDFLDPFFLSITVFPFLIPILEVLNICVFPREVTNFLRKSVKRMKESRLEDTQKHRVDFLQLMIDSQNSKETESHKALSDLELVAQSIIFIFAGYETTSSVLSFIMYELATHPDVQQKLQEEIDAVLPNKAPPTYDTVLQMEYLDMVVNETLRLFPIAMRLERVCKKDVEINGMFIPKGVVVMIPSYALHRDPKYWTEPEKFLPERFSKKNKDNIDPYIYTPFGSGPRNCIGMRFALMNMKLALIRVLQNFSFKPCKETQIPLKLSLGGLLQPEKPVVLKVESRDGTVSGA
Sequence of Cytochrome P450 2C9 (Homo sapiens) (P11712 whole entry, looked up): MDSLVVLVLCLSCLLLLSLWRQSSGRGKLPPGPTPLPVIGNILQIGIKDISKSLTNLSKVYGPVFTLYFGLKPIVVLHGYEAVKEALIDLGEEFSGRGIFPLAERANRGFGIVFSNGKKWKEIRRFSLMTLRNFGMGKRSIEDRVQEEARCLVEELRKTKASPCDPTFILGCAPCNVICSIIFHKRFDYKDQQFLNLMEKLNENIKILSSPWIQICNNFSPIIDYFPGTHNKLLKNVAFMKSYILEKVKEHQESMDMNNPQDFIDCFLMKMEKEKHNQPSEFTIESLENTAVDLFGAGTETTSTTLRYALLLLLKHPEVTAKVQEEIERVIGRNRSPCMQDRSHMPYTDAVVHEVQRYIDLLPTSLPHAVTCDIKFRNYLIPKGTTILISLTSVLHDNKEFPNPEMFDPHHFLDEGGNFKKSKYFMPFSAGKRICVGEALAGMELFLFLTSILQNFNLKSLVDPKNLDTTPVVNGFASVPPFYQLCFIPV
Sequence of Cytochrome P450 2C19 (Homo sapiens) (P33261 whole entry, looked up): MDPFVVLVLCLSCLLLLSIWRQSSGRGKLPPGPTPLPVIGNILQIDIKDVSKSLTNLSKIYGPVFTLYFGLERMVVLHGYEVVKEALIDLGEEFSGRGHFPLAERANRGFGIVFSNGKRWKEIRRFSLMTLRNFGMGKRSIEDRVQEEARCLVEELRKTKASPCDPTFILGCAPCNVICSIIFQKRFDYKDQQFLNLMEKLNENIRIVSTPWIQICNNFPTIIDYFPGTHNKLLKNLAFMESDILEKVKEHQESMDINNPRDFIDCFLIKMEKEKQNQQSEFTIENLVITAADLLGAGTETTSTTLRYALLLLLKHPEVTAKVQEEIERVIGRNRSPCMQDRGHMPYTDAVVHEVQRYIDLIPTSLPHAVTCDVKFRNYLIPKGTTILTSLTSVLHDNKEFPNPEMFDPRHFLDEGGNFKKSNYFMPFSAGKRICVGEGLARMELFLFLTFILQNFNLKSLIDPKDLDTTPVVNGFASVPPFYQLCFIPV

`CCCCCCC1=Cc2cc(OC)c(OC)cc2C(C(C(C)=O)C(=O)OCC)O1` (stereo not given): in [1], the activity change, negative = inhibition was 25.3% [at 11.4 µM]. Besides, in assay [2], the Potency was 1580 nM (active). In addition, the Potency entry in assay [3], in assay [4], in [5] and in assay [6] was “inactive” each time.

Turning to `COC(=O)N[C@@H](C=Cc1ccccc1)C[N+](=O)[O-]`, the Potency entry in assay [3], in assay [4], in assay [5] and in [6] was “inactive” in each case.

Take `COC(=O)CC1c2ccccc2C(Cc2ccc3c(c2)OCO3)=C(C)N1C(=O)OC` (stereo not given): the Potency result in assay [3], in assay [4], in assay [5] and in assay [6] was “inactive” each time.

Turning to `C[C@H]1Cc2c(COc3ccccc3)nc3c(c2CO1)CN(C(=O)NCc1ccco1)CC3`, the activity, negative = inhibition in assay [3] is -0.216% [at 1.12 µM]. In addition, the Potency entry in assay [4], in assay [5] and in [6] was “inactive” in each case.

Turning to `C=C(C(C)=O)C(O)c1ccccc1` (stereo not given), the Potency result in [3], in [4], in [5] and in assay [6] was “inactive” throughout.

As for `COC(=O)CCC(=O)OC1(C)C(=O)C=C2C=C(C3CC3)N(c3ccc(CO)cc3)C=C2C1=O` (stereo not given), in assay [3], the activity, negative = inhibition is -5.46% [at 1.12 µM]. Besides, the Potency result in [4], in [5] and in assay [6] was “inactive” each time.

With `C[C@H](ON=C1[C@H]2CCn3c(=O)n(-c4ccccc4)c(=O)n3[C@@H]2[C@H](O)[C@@H]2O[C@H]12)c1cn([C@H](CO)Cc2ccccc2)nn1`, the Potency entry in [3], in assay [4], in [5] and in assay [6] was “inactive” each time.

For `CC(=CC[Si](C)(C)C)CCC=O`, the Potency entry in [3], in [4], in assay [5] and in assay [6] was “inactive” in each case.

Turning to `C[C@@H]1CC[C@H]2C(=O)N3[C@@H](CC[C@@H](C)[C@@H]3c3ccc(Br)cc3)C(=O)N2[C@@H]1c1ccc(Br)cc1`, in assay [1], the Potency was 3980 nM (active). The activity change, positive = activation in assay [7] was -42.7% [at 11.4 µM]. The Potency result in [3], in assay [4], in assay [5] and in assay [6] was “inactive” each time.

As for `COC(=O)[C@@H]1[C@@H](c2ccccc2)NC(=O)N(CCc2cc(OC)c(OC)c(OC)c2)[C@@H]1C`, the Potency entry in assay [3], in assay [4], in assay [5] and in assay [6] was “inactive” in each case.

With `CN1c2ccccc2[C@@]2(O)C(=O)[C@@]1(C)[C@@H]1C=CCC[C@H]12`, the Potency result in assay [3], in [4], in assay [5] and in assay [6] was “inactive” each time.

As for `Cc1cc2c(c(=O)o1)[C@H]1O[C@](c3ccsc3)(Cc3c1ccc1ccccc31)O2`, the Potency entry in [3], in assay [4], in [5] and in assay [6] was “inactive” in each case.

With `CCCCCCCc1cc2c(cn1)C(=O)C(C)(OC(C)=O)C(O)=C2Cl` (stereo not given), the results for the Potency in assay [3] and in assay [8] were 1890 nM (active) and 953 nM (active), respectively. For the same compound, the Potency entry in assay [6] is “inactive”.

Turning to `COC(=O)CC=C[C@@H](C)[C@@H](C=NO[C@@H](C)c1cn([C@H](CO)Cc2ccccc2)nn1)NS(=O)(=O)c1ccc(C)cc1`, the Potency entry in [3], in assay [8], in assay [9] and in assay [6] was “inactive” throughout.

Take `COC1=C[C@@H](C(=O)N[C@H]2CCCC[C@H]2NC(C)=O)[C@@H](C)[C@H](c2ccccc2)CC1=O`: the Potency result in [3], in assay [4], in assay [5] and in [6] was “inactive” in each case.

In the case of `COC(=O)CC=C[C@@H](C)[C@H](NC(=O)OCC(Cl)(Cl)Cl)c1ccccc1`, the Potency result in assay [3], in assay [4], in assay [5] and in assay [6] was “inactive” throughout.

Turning to `COc1ccc(-c2nc3c(c4c2C[C@H](c2ccccc2)OC4)CN(C(=O)c2cc(I)ccc2F)CC3)c(C)c1`, in assay [3], the activity, negative = inhibition is -3.98% [at 1.12 µM]. The Potency in assay [8] was 1900 nM (active). Besides, the Potency result in [6] was “inactive”.

Turning to `C[C@@H]1C=CCCO[C@]12C(=O)Nc1ccccc12`, the Potency entry in assay [3], in [4], in assay [5] and in assay [6] was “inactive” each time.

In the case of `C[C@H](NC(=O)N1CCc2nc(-c3ccccc3)c3c(c2C1)CO[C@@H](C)C3)c1ccccc1`, the activity, negative = inhibition in assay [3] is 3.91% [at 1.12 µM]. Also, the Potency entry in [4], in assay [5] and in assay [6] was “inactive” in each case.

As to `COC(=O)CC=C[C@@H](C)[C@@H](C=NOC[C@@H](O)COCc1ccco1)NS(=O)(=O)c1ccc(C)cc1`, the Potency result in [3], in assay [4], in [5] and in assay [6] was “inactive” throughout.

In the case of `CCCNC(=O)OC[C@H]1O[C@H](CCON=CC[C@@H]2C=C[C@H](OC(C)=O)[C@@H](COC(C)=O)O2)C=C[C@H]1Oc1ccc(OC)cc1`, the Potency entry in assay [3], in assay [4], in [5] and in assay [6] was “inactive” each time.

`COc1cc2c(cc1OC)[C@@]1(c3ccccc3)CCCC[C@H]1[C@@H]2NC(=O)C(F)(F)F`: the Potency entry in assay [3], in [4], in assay [5] and in assay [6] was “inactive” throughout.

For the compound `C[C@@H]1CC[C@H]2C(=O)N(Cc3ccc(Cl)cc3)C[C@@H](O)CN2[C@@H]1c1cccc(Br)c1`, the Potency result in assay [3], in assay [4], in assay [5] and in [6] was “inactive” in each case.

As to `C[C@H](NC(=O)N1CCc2nc(COc3ccccc3)c3c(c2C1)CO[C@@H](C)C3)c1ccccc1`, the activity, negative = inhibition in assay [3] is -0.0576% [at 1.12 µM]. Besides, the Potency result in assay [4], in assay [5] and in assay [6] was “inactive” throughout.

For the compound `COC(=O)[C@H](COC(C)(C)C)NC(=O)O[C@@H]1C(=O)c2cc(OC)ccc2O[C@H]1c1ccc(OC)c(Br)c1`, the Potency entry in assay [3], in [4], in assay [5] and in assay [6] was “inactive” in each case.

As to `C[C@H]1COC(=O)[C@H](Cc2ccccc2)NC(=O)[C@@H](C)COC(=O)[C@H](Cc2ccccc2)NC1=O`, the activity change, positive = activation in assay [7] was -42.5% [at 11.4 µM]. The Potency result in [3], in [4], in [5] and in [6] was “inactive” throughout.

As to `COC(=O)CCCC1=CC2=CC(=O)C(C)(OC(=O)c3cccs3)C(=O)C2=CN1c1ccc(OC)cc1` (stereo not given), the activity, negative = inhibition in [3] is 1.04% [at 1.12 µM]. For the same compound, the Potency entry in [4], in [5] and in assay [6] was “inactive” throughout.

On to `COc1ccc2c(c1)O[C@@H](c1ccc3c(c1)OCO3)[C@H](OC(=O)Nc1ccc(C)c(Br)c1)C2=O`, for which the Potency result in assay [3], in assay [4], in assay [5] and in assay [6] was “inactive” each time.
